Results filed as inconclusive are left out. Active and inactive are the calls of the source. Unless noted, the call rests on the fitted dose curve; in most records, active means well fitted curve in the direction sought with a large enough effect in the repeat runs; inconclusive means weak or mixed curves; inactive means no such curve, though single readings can be large; an effect the other way counts as inactive or inconclusive.
Tests used:
[1] = biological target: Thyrotropin receptor (Homo sapiens) (UniProt P16473); assay: qHTS assay to identify small molecule agonists of the thyroid stimulating hormone receptor (TSHR) signaling pathway (AID 1224843; calls by dose curve; further: nearly all actives have a fitted effect of over 45% in size)
Thyrotropin receptor (Homo sapiens), sequence (P16473 whole entry, looked up): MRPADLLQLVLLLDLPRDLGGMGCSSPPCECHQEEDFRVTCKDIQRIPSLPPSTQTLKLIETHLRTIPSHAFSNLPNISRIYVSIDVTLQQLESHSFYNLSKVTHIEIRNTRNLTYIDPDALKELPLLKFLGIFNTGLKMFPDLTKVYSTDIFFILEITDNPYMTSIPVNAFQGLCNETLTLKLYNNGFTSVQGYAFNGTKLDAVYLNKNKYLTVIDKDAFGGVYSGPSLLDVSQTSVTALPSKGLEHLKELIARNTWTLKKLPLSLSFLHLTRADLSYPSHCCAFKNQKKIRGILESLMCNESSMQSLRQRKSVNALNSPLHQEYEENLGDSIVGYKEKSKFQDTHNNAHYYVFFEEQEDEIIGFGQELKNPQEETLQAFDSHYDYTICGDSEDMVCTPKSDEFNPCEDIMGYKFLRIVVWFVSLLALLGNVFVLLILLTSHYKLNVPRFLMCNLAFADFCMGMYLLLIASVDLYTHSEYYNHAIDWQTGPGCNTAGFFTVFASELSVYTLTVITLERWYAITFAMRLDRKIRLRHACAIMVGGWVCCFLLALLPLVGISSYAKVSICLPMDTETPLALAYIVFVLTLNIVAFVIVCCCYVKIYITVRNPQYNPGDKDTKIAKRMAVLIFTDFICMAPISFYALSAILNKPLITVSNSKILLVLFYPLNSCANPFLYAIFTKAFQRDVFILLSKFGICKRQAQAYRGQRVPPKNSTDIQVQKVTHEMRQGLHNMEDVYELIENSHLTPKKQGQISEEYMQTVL
In short: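 Compounds are titrated over 15 concentrations, in triplicate, onto TSHR-HEK293 cells seeded at 800/well. Plates sit 30 min at room temperature before cAMP-d2 and anti-cAMP cryptate are added; signal is read after a further hour.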

[2] = qHTS assay to identify small molecule agonists of the hypoxia (HIF-1) signaling pathway - cell viability counter screen (AID 1224844; calls by dose curve; further: nearly all actives have a fitted effect of over 50% in size)
In short: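 Cytotoxicity was measured in parallel with the HRE-driven beta-lactamase readout: after 17 hrs of compound exposure at 37C, HRE-bla ME-180 cells received CellTiter-Glo and luminescence was recorded 30 min later.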

[3] = qHTS assay to identify small molecule agonists of H2AX (AID 1224845; active means well fitted activation curve with a large enough effect in the signal ratio in the repeat runs, not every such curve was filed as active; the % refers to the signal ratio)
In short: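 Wild-type CHO-K1 cells plated overnight, then exposed 3 hr at 37C to compounds at 15 concentrations (0.76% DMSO). Lysed, then HTRF anti-pH2AX(S139)-cryptate/anti-H2AX-d2 detection after 24 hr at room temperature; emissions 665 and 620 nm.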

[4] = qHTS assay to identify small molecule agonists of the hypoxia (HIF-1) signaling pathway (AID 1224846; active means well fitted activation curve with a large enough effect in the signal ratio in the repeat runs, not every such curve was filed as active; the % refers to the signal ratio)
In short: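 Compounds from the Tox21 10K library, dissolved in DMSO, are tested for induction of a hypoxia response element–controlled beta-lactamase reporter in ME-180 cells. Exposure lasts 17 hrs at 37C after a 5 hr settling period, followed by CCF4-AM FRET substrate.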

[5] = qHTS assay to identify small molecule agonists of H2AX - cell viability counter screen (AID 1224847; calls by dose curve; further: top concentration of the series differs between compounds; nearly all actives have a fitted effect of over 30% in size)
In short: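 Read-out: CellTiter-Glo luminescence, 30 min RT. Cells: wild-type CHO-K1, 1000/well, 10% FBS, plated overnight at 37C. Treatment: 15 concentrations, 3 hr, 37C, 0.76% DMSO.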

[6] = qHTS RealTime-Glo MT Cell Viability Assay in HEK293 cells - 32 hour (AID 1224868); further: top concentration of the series differs between compounds; nearly all actives have a fitted effect of over 50% in size
In short: (§1)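 Tox21 10K qHTS, HEK293, 600 cells/well, RealTime-Glo reagent co-dispensed with cells; 5 h preincubation, compound by pintool, 37 C, luminescence at 0–40 h.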

[7] = A CellTox Green Cytotoxicity Assay to monitor cytotoxicity in HEK293 cells - 0 hour (AID 1224869); further: nearly all actives have a fitted effect of over 50% in size
In short: (§2)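 Cells (HEK293, 600/well) and dye reagent are dispensed together. After 5 h at 37 C, 23 nL compound is pinned in. Plates stay at 37 C for 40 h with fluorescence read at 0h, 8h, 16h, 24h, 32h and 40h.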

[8] = qHTS RealTime-Glo MT Cell Viability Assay in HepG2 cells - 40 hour (AID 1224870); further: nearly all actives have a fitted effect of over 50% in size
In short: (§3)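 HepG2 cells mixed with RealTime-Glo MT reagents (NanoLuc plus cell-permeant prosubstrate) were seeded at 600 cells/well, incubated 5 h at 37 C/5% CO2, then pinned with compounds in DMSO; nonlytic luminescence tracked viability during 40 h treatment.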

[9] = A CellTox Green Cytotoxicity Assay to monitor cytotoxicity in HEK293 cells - 40 hour (AID 1224871); further: nearly all actives have a fitted effect of over 45% in size
In short: as §2

[10] = qHTS RealTime-Glo MT Cell Viability Assay in HEK293 cells - 16 hour (AID 1224872)
In short: as §1

[11] = qHTS RealTime-Glo MT Cell Viability Assay in HepG2 cells - 8 hour (AID 1224873); further: nearly all actives have a fitted effect of over 55% in size
In short: as §3

[12] = qHTS RealTime-Glo MT Cell Viability Assay in HEK293 cells - 40 hour (AID 1224874); details: RealTime-Glo luminescence; max response: active compounds read low; further: nearly all actives have a fitted effect of over 50% in size
In short: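 Real-time viability in HEK293: signal arises when living cells convert a prosubstrate for NanoLuc in the medium, so luminescence tracks viable cell number. Compound (23 nL, DMSO) added 5 h post-seeding; kinetic reads at 0–40 h, 37 C.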

[13] = A CellTox Green Cytotoxicity Assay to monitor cytotoxicity in HEK293 cells - 24 hour (AID 1224875); further: series mostly up to about 77 µM; nearly all actives have a fitted effect of over 45% in size
In short: as §2

[14] = A CellTox Green Cytotoxicity Assay to monitor cytotoxicity in HepG2 cells - 16 hour (AID 1224876); further: nearly all actives have a fitted effect of over 45% in size
In short: (§4)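 Cells and non-lytic dye reagent are dispensed together (600 HepG2 cells/well) and incubated 5 h before DMSO compound transfer. Kinetic fluorescence is then recorded in the same wells during 40 h at 37 C.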

[15] = qHTS RealTime-Glo MT Cell Viability Assay in HepG2 cells - 32 hour (AID 1224877); further: nearly all actives have a fitted effect of over 55% in size
In short: (§5)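 Cells + NanoLuc/prosubstrate dispensed (600 cells/well) → 5 h at 37 C/5% CO2 → compounds in DMSO transferred → 40 h incubation at 37 C, luminescence read at 0, 8, 16, 24, 32, 40 h.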

[16] = A CellTox Green Cytotoxicity Assay to monitor cytotoxicity in HepG2 cells - 24 hour (AID 1224878); further: nearly all actives have a fitted effect of over 45% in size
In short: as §4

[17] = A CellTox Green Cytotoxicity Assay to monitor cytotoxicity in HepG2 cells - 40 hour (AID 1224879); further: nearly all actives have a fitted effect of over 40% in size
In short: as §4

[18] = qHTS assay to identify small molecule antagonists of the estrogen related receptor (ERR) signaling pathway from Tox21 library (AID 1224848); further: nearly all actives have a fitted effect of over 50% in size
In short: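 First, 2,000 ERR cells per well were plated and held 6 h at 37 C/5% CO2. Next, compounds in DMSO were pinned in and left 18 h at 37 C. Finally, ONE-Glo was added and luminescence read after 30 min at room temperature.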

[19] = qHTS RealTime-Glo MT Cell Viability Assay in HepG2 cells - 24 hour (AID 1224867); further: nearly all actives have a fitted effect of over 50% in size
In short: as §5
On the % scale 0 is the no-effect control and ±100 the full control effect.

CNC1CCCN(c2c(F)cc3c(=O)c(C(=O)O)cn(C4CC4)c3c2OC)C1 (configuration not stated)
inactive: Potency [1] | Potency [2] | Potency [3] | outcome [4] | Potency [5] | Potency [6] | Potency [7] | Potency [8] | Potency [9] | Potency [10] | Potency [11] | max response [12] -1.56% | Potency [13] | Potency [14] | Potency [15] | Potency [16] | Potency [17]

CC12CC3CC(C)(C1)CC(N)(C3)C2
inactive: Potency [1] | Potency [2] | Potency [3] | Potency [5] | Potency [18] | Potency [19] | Potency [6] | Potency [7] | Potency [10] | Potency [11] | max response [12] 3.93% | Potency [13] | Potency [14] | Potency [15] | Potency [16] | Potency [17]

O=C(O)CCC(=O)c1ccc(-c2ccccc2)cc1
inactive: Potency [1] | Potency [2] | Potency [3] | outcome [4] | Potency [19] | Potency [7] | Potency [8] | Potency [9] | Potency [10] | Potency [11] | max response [12] 0.573% | Potency [13] | Potency [14] | Potency [15] | Potency [16] | Potency [17]

C[C@@H]1C[C@H]2[C@@H]3CCC4=CC(=O)C=C[C@]4(C)[C@@]3(F)[C@@H](O)C[C@]2(C)[C@@]1(O)C(=O)COP(=O)(O)O
inactive: Potency [1] | Potency [2] | Potency [3] | outcome [4] | Potency [5] | Potency [6] | Potency [7] | Potency [8] | Potency [9] | Potency [10] | Potency [11] | max response [12] -21.2% | Potency [13] | Potency [14] | Potency [15] | Potency [16] | Potency [17]

CCOc1ncc(F)c(=O)[nH]1
inactive: Potency [1] | Potency [2] | Potency [3] | outcome [4] | Potency [19] | Potency [6] | Potency [7] | Potency [8] | Potency [9] | Potency [10] | Potency [11] | max response [12] -0.726% | Potency [13] | Potency [14] | Potency [15] | Potency [16] | Potency [17]

NC(=O)CCCCC(N)=O
inactive: Potency [1] | Potency [2] | Potency [3] | outcome [4] | Potency [5] | Potency [19] | Potency [7] | Potency [8] | Potency [9] | Potency [10] | Potency [11] | max response [12] 1.27% | Potency [13] | Potency [14] | Potency [15] | Potency [16] | Potency [17]

CCO[Si](C)(CCCOCC1CO1)OCC (configuration not stated)
inactive: Potency [1] | Potency [2] | Potency [3] | outcome [4] | Potency [18] | Potency [19] | Potency [6] | Potency [7] | Potency [8] | Potency [9] | Potency [10] | Potency [11] | max response [12] 13.3% | Potency [13] | Potency [15] | Potency [16] | Potency [17]

From PubChem BioAssay (Tox21)
